# Source: PubChem BioAssay (NCI)
# Values joined by “and” are separate entries in the source; they are usually repeats but may differ in a detail not shown here. Equal values may be shown once. Compounds without any hit were thinned out: in the full panel of roughly 83,000, 20% have a hit.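 Percent growth is the endpoint: 0 to 100 indicates growth inhibition (40 means 60% inhibition), 0 means no net growth, and negative values indicate cell death.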 Active and inactive are the calls of the source. Rule for the calls: active = growth percent below 10; inactive = the rest.
# Test system: MDA-MB-468 breast
# Test: NCI-60 one-dose screen, 48 h (100 = growth as untreated, 0 = no growth, -100 = all killed)
# Settings: 10 µM unless noted
row,Structure (SMILES),growth
1,C[CH2][Sn]([CH2]C)([CH2]C)[NH]S(=O)(=O)c1ccc(C)cc1,114% (inactive)
2,Cc1cc(N)ccc1N,86.4% (inactive)
3,N#C[Se]Cc1cc(-c2ccccc2)n(-c2ccc(S(N)(=O)=O)cc2)n1,-66.1% (active)
4,COc1ccc(C(O)(C(=O)O)c2ccc(OC)cc2)cc1,104% (inactive)
5,O=C(CBr)Nc1ccc(Cl)cc1,92.8% (inactive)
6,Cc1cc[n+](CCc2ccccc2)cc1,61.2% (inactive) and 72.9% (inactive)
7,COc1ccc(CN2CCN(Cc3ccccc3)CC2)c(O)c1,75.5% (inactive)
8,CC1(C)S[C@H]2CC[C@H]3OC(=O)[C@@H]1N23,95.7% (inactive)
9,CC[PH+](CC)CC.O=COC1OC([S-])C(OC=O)C(OC=O)C1OC=O.[Au+] (stereo not given),-78.8% (active)
10,COC12CC3(C)C(C4=CC(=O)OC4)CCC3(O)C3CCC4=CC(=O)CCC4(CO1)C32 (stereo not given),101% (inactive)
11,CNC(=O)O/N=C(/C)c1ccc(Cl)cc1,105% (inactive)
12,C[C@]12CCc3sc(-c4ccccc4O)nc3C1=CC[C@@H]1[C@@H]2CC[C@]2(C)C(=O)CC[C@@H]12,106% (inactive)
13,C/C(=C\c1ccc(Cl)c(Cl)c1)[N+](=O)[O-],-77.9% (active) and 93.8% (inactive)
14,O=C(Cc1ccccc1)c1ccccc1,106% (inactive)
15,COc1cc(/C=C\c2cc(OC)c(OC)c(OC)c2)cc(N/C=C\C(=O)c2cc(OC)c(OC)c(OC)c2)c1OC,-10.6% (active)
16,N#[N+]c1cnc([O-])[nH]c1=O,88.4% (inactive)
17,CC(C)COC(=O)Cc1ccccc1,101% (inactive)
18,CCC[CH2][Sn]([CH2]CCC)([CH2]CCC)[O]C(=O)CC,-88% (active)
19,C[C@]12CC[C@H]3[C@@H](C[C@@H]4SC(Nc5cccc(F)c5)=N[C@@]45CC(=O)CC[C@]35C)[C@@H]1CCC2=O,-2.99% (active)
20,CSc1ccccc1NP1(=O)OCC(C)([N+](=O)[O-])CO1 (stereo not given),105% (inactive)

row,Structure (SMILES),growth
1,CN(C)CCCOc1ccc2c(c1)c(C(=O)C(=O)NCCO)cn2Cc1ccccc1,117% (inactive)
2,COC1CC2c3ccccc3C1C(C)=[N+]2C (stereo not given),96.4% (inactive)
3,COc1cc(C=Nc2cccc(C(=O)O)c2)ccc1N(CCCl)CCCl,46.6% (inactive)
4,CC1=C2C(=C[C@@](C)(COC(=O)c3ccc(S(=O)(=O)F)cc3)[C@@H]2O)C(=O)[C@](C)(O)C12CC2,-78.8% (active)
5,CCOC(=O)C1C(C=C(C)C)C1(C)C (stereo not given),107% (inactive)
6,CC(C)Nc1ccc(Nc2ccccc2)cc1,5.88% (active)
7,CC(=O)OC[C@]1(C)C=C2C(=O)[C@](C)(O)C3(CC3)C(C)=C2[C@H]1OC(=O)N(C)CCN(C)C(=O)OC(C)(C)C,-62.5% (active)
8,O=[N+]([O-])c1ccc(CI)cc1,75.6% (inactive)
9,Cc1cc(C)cc(Nc2nc3c(s2)CC[C@@]2(C)C3=CC[C@@H]3[C@@H]2CC[C@]2(C)C(=O)CC[C@@H]32)c1,57.9% (inactive)
10,CCCOC(=O)N[C@H]1CCc2c(Br)c(OC)c(OC)c(OC)c2-c2ccc(SC)c(=O)cc21,-14.2% (active)
11,CC12CCC(O)CC1=CCC1C2CCC2(C)C(O)CCC12 (stereo not given),99.4% (inactive)
12,CCCCCCCCC(CO)NCCc1ccccc1 (stereo not given),100% (inactive)
13,CCCCCCCC(=O)OCC/C=C/C1OC1C1OC(=O)/C=C\C=C\c2nc(oc2C)/C=C(/C)CCC2OC2C1OC(=O)NC(C)=O (stereo not given),-51.1% (active)
14,C[N+]12CCC34C5=CC(=O)C(=O)C=C5[N+]5(C)C(=O)CC6OCC=C(C1)C(CC32)C6C45 (stereo not given),99.9% (inactive)
15,Oc1ccccc1-c1ccccc1,105% (inactive) and 103% (inactive)
16,CNC(=O)Oc1ccc2c(c1)OCO2,94.6% (inactive)
17,Cc1cccc(N2CCN(C(C)C#N)CC2)c1 (stereo not given),100% (inactive)
18,O=C(N/N=C/c1ccc(N(CCCl)CCCl)cc1)c1cc(=O)[nH]c(=O)[nH]1,-0.0833% (active)
19,COC(=O)[C@@H](C)C[C@H](Cc1ccccc1)NC(=O)c1csc([C@@H](C[C@H](C(C)C)N(C)C(=O)[C@@H](NC(=O)[C@H]2CCCCN2C)C(C)C)OC(C)=O)n1,-11.2% (active)
20,CC(=O)OC1CC2(O)C(CCC3(C)C(c4ccc(=O)oc4)CCC32O)C2(C)CCC(OC3OC(CO)C(O)C(O)C3O)C=C12 (stereo not given),-34.6% (active)
